Laboratory results from PubChem BioAssay (NCATS).
Results filed as inconclusive are left out. Unmarked numbers belong to inactive results. Active and inactive are the calls of the source. Calls follow the shape of the dose curve; as a rule, active = well fitted inhibition curve with a large enough effect; inconclusive = small, poorly fitted or top-dose-only effect; inactive = flat fitted curve, though single readings scatter.

Each compound was assayed against Glutathione peroxidase 1 (Homo sapiens) (UniProt P07203) (assay: Primary qHTS Assay for Inhibitors of Recombinant Selenoprotein Glutathione Peroxidase 1 (GPX1) (AID 1845191; also: nearly all actives have a fitted effect of over 65% in size)). Settings: recombinant GPX1, GR-coupled NADPH fluorescence, 15 min; series mostly up to 48.8 µM; activity, negative = inhibition: at the top concentration.
Method in brief: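 NADPH consumption tracked by fluorescence at 340/450 nm between t=0 and t=15 min, room temperature. Final mix: 10 nM GPX1, 100 nM glutathione reductase, 1 mM GSH, 0.5 mM NADPH, 0.5 mM cumene hydroperoxide, 0.01% BSA; 30 min compound–enzyme preincubation.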
% is scaled to controls: 0 for no effect and ±100 for the full control effect.

Sequence of Glutathione peroxidase 1 (Homo sapiens) (P07203 whole entry, looked up): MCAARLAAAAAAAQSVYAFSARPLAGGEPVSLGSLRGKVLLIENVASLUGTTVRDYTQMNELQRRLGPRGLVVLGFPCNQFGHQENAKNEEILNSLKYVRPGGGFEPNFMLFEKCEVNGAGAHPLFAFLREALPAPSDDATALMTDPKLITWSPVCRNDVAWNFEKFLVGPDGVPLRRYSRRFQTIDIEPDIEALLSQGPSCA

Structure (SMILES)	activity, negative = inhibition [%]	outcome
CN(C)CCOC(c1ccccc1)c1ccc(Br)cc1 (centres undefined)	-15.2	–
CCCCCOc1ccccc1/C(=C\SC)n1ccnc1	-0.238	–
O=C(c1ccccc1)c1ccccc1	–	inactive
COC(=O)/C=C\C(=O)OC	-15.6	–
O=C(CO)[C@@H](O)[C@H](O)[C@@H](O)CO	–	inactive
CC(CC(C#N)(c1ccccc1)C(C)C)N(C)C (centres undefined)	-10.8	–
O=C(Nc1ccc(Cl)cc1)Nc1ccc(Cl)c(Cl)c1	-14.2	–
CCCCCC1Nc2cc(C(F)(F)F)c(S(N)(=O)=O)cc2S(=O)(=O)N1 (centres undefined)	-29.2	–
O=C1NC(c2ccccc2)(c2ccccc2)C(=O)N1COP(=O)(O)O	-12.6	–
CCCC(=O)OCOC(=O)C1=C(C)NC(C)=C(C(=O)OC)C1c1cccc(Cl)c1Cl (centres undefined)	-13.6	–
C/C(=N\O)[C@@H](C)NCC(C)(C)CN[C@H](C)/C(C)=N/O	–	inactive
COc1ccc(-n2nc(CCC(=O)N(C)O)cc2-c2ccc(Cl)cc2)cc1	–	inactive
CCCC(=O)O[C@]1(C(=O)CC)CC[C@H]2[C@@H]3CCC4=CC(=O)CC[C@]4(C)[C@H]3[C@@H](O)C[C@@]21C	-13.4	–
O=C(C1CCCCC1)N1CC(=O)N2CCCc3ccccc3C2C1 (centres undefined)	4.8	–
CC(C)(C)C(O)/C=C/c1ccc2c(c1)OCO2 (centres undefined)	2.43	–
O=C(OCC(COC(=O)c1cccnc1)(COC(=O)c1cccnc1)COC(=O)c1cccnc1)c1cccnc1	2.18	–
CC(=O)N[C@@H](CCC(N)=O)C(=O)O	-8.38	–
CC(=O)N(c1onc(C)c1C)S(=O)(=O)c1ccc(N)cc1	-14.7	–
O=C(COCCOCCOCC(=O)Nc1c(I)cc(I)c(C(=O)O)c1I)Nc1c(I)cc(I)c(C(=O)O)c1I	-0.689	–
